Calls of active or inactive are those of the source. The calls were made as follows: active = hit-call score of the fitted dose curve at least 0.9, where 1 is the maximum; inactive = score below 0.9.

Our source for the outcome and AC50 values is PubChem BioAssay (EPA / NIEHS).

Read-out in this experiment: Lipase C (LIPC), LIPC (gene 3990)
In words: LTEA_HepaRG_LIPC: Life Technologies and Expression Analysis (LTEA) Assay for Lipase C (LIPC) using HepaRG (AID 2283514). The following applies: mRNA level, 48 h; actives raise or lower the signal. Here is the method:
LTEA_HepaRG is a cell based, multiplexed-readout assay that uses HepaRG, a human liver cell line, with measurements taken at 48 hours after chemical dosing on a 96-well plate.LTEA_HepaRG_LIPC is one of 102 assay component(s) measured in the LTEA HepaRG cell culture assay. It is a marker of Steatosis.Data from the assay component LTEA_HepaRG_LIPC was analyzed into 1 endpoint. This assay endpoint, LTEA_HepaRG_LIPC, was analyzed with bidirectional fitting relative to DMSO as the negative control and baseline of activity. Using a type of inducible reporter, measures of mRNA induction for gain or loss-of-signal activity can be used to understand regulation of transcription factor activity. To generalize the intended target to other relatable targets, this assay endpoint is annotated to the esterase intended target family, where the subfamily is lipase.
A total of 1060 chemcials from the ToxCast library were tested in eight-point concentration-response experiments. Cell culture and cytotoxicity assays were conducted at Thermo Fisher Scientific's Custom Services facility (Madison, WI). A single lot of human HepaRG cells (Thermo Fisher Scientific, Frederick, MD) was used for the cell culture experiments. 96-well format collagen type I coated plates of human HepaRG cells were prepared using established methods. Briefly, cryopreserved HepaRG cells were thawed, plated at a density of approximately 100,000 cells/well in HepaRG Thaw, Plate, and General Purpose media (HPRG770, Thermo Fisher Scientific), and incubated for 48 hours. 0.5% DMSO was selected as vehicle control to balance the requisite need of DMSO in HepaRG cultures to maintain differentiation (for example, baseline metabolism, proportions of hepatocytes vs. cholangiocytes), while enabling further hepatic receptor pathway activation (for example, PXR and CAR) in response to chemical exposure. 48 hours after plating, the culture medium was replaced with HepaRG Serum-Free Incudtion Media. Cells were exposed to each test chemical in duplicate and maintained in CO2 incubators for another 48 hours. Chemical plates were thawed to room temperature and 200x concentrations of treatment groups were prepared. 8-point conentration-reponse curves were made with the highest exposure at 100 uM, followed by half-log dilutions, all in 0.5% DMSO. Each test plate contained variouse controls, induction positive controls (1mM phenobarbital), cytotoxicity positive controls ([…] aflatoxin B1), vehicle controls (0.5% DMSO), and total lysis controls (0.5% DMSO). Cell morphology images were taken using an Essen IncuCyte FLR automated microscope, with six 96-well plates imaged in about 24 minutes. Images were captured and exported and JPEG files. Spent culture media was transfered to black-well plates for the LDH assay, and remaining media was sorted at -80 C for later use. Cells were treated with RLT buffer and frozen until shipped for gene expression analysis. Total RNA was isolated from the cell suspension in 75 uL of Buffer RLT (Qiagen, Germantown, MD 20874) by Quintiles/Expression Analysis (Durham, NC) using a custom isolation procedure. Total RNA from each plate well was transferred to a preamplification plate. Fluidigm's 96.96 Dynamic ArrayTM (Fluidigm, Amsterdam, the Netherlands) technology was used for gene expression analyses by quantitative reverse transcription polymerase chain reaction (qRT-PCR, performed by Quintiles/Expression Analysis, Durham, NC)89. Standard TaqManTM Assays (Applied Biosystems/ThermoFisher Scientific, Foster City, CA) were used to assess the expression of 93 genes selected based on their selectivity and sensitivity to important hepatic receptors known to be modulated by environmental chemicals; importance in human hepatocyte functionality; and hepatotoxicity. […]
Take `CCOP(=S)(OCC)SCSCC`: the outcome was inactive.
As to `c1cc2c3c(cccc3c1)CC2`, the outcome was inactive.
With `ClC1=C(Cl)C2(Cl)C3C(Cl)C(Cl)CC3C1(Cl)C2(Cl)Cl` (stereo not given), the AC50 was 43.7 µM (active).
As to `CC(C)(C)OOC(C)(C)C`, the outcome was inactive.
On the same count and under the same terms, the entry for `CCN(CC)c1ccccc1` is “inactive”; for `Nc1ccc2ccccc2c1` it is “inactive”.
As to `CCNc1nc(Cl)nc(NC(C)(C)C)n1`, the outcome was inactive.
Same read-out and setting: the entry for `CC(Cc1ccc(OCC(=O)O)cc1)NCC(O)c1csc(C(F)(F)F)n1` (stereo not given) is “inactive”; for `Cc1ccc([N+](=O)[O-])cc1C` it is “inactive”; for `ClC(Cl)c1ccccc1` it is “inactive”.
Regarding `OCC1CO1` (stereo not given), the compound was classed as inactive.
The same measure, in the same setting: the entry for `CCOC(=O)c1ccccc1C(=O)OCC` is “inactive”; for `Nc1ccc(Cl)cc1` it is “inactive”; for `c1ccc(OP(Oc2ccccc2)Oc2ccccc2)cc1` it is “inactive”.
On to `O=[N+]([O-])c1ccc(Cl)c(Cl)c1`, for which the compound was classed as inactive.
Same read-out and setting: the entry for `CC(C)(C)c1ccc(O)cc1` is “inactive”.
With `CCOc1ccc(C(C)(C)COCc2cccc(Oc3ccccc3)c2)cc1`, the call was inactive.
On to `c1nc[nH]n1`, for which the compound was called inactive.
With `Cc1cccc(N)c1`, the result was inactive.
The same measure, in the same setting: the entry for `CCCN(CCC)c1c([N+](=O)[O-])cc(C(C)C)cc1[N+](=O)[O-]` is “inactive”.
The same measure, in the same setting: with `COCCOCCO` the entry was “inactive”.
Regarding `CCC1(c2ccccc2)C(=O)N=C(O)NC1=O` (stereo not given), the result was inactive.
Still for that read-out and setting: the entry for `CCCCc1ccccc1` is “inactive”; for `O=C(O)C(Cl)Cl` it is “inactive”.
Still for that read-out and setting: the entry for `CCOS(=O)(=O)OCC` is “inactive”.
For the compound `CCCCCCCc1ccc(O)cc1`, the compound was classed as inactive.
Same read-out and setting: the entry for `O=P1(N(CCCl)CCCl)NCCCO1` (stereo not given) is “inactive”; for `Cc1ccc(O)cc1C` it is “inactive”; for `CN(C)C(=O)Cl` it is “inactive”.
On to `CCOP(=S)(Oc1ccc([N+](=O)[O-])cc1)c1ccccc1` (stereo not given), for which the compound was classed as inactive.
For `CC(Cl)(Cl)C(=O)O`, the outcome was inactive.
Still for that read-out and setting: the entry for `O=P(Oc1ccccc1)(Oc1ccccc1)Oc1ccccc1` is “inactive”; for `O=[N+]([O-])c1ccccc1` it is “inactive”.
Same read-out and setting: the entry for `Cc1ccc(N)cc1N` is “inactive”.
The same measure, in the same setting: the entry for `CCCCN(CCCC)SN(C)C(=O)Oc1cccc2c1OC(C)(C)C2` is “inactive”; for `CCCCN(CCCC)N=O` it is “inactive”.
Turning to `CSC(C)(C)C=NO`, the result was inactive.
On the same count and under the same terms, with `c1ccc2c(c1)Nc1ccccc1S2` the entry was “inactive”; with `ClC(Cl)(Cl)c1ccccc1`, “inactive”.
Turning to `O=C(O)C1C(C(=O)O)C2(Cl)C(Cl)=C(Cl)C1(Cl)C2(Cl)Cl` (stereo not given), the compound was classed as inactive.

What is called AC50 is the concentration at which the activity in the assay is half-maximal.
